Among all 330,000 compounds or so, about 1,900 (0.58%) were called active. Another 4% or so got no clear call; they are omitted. Not all results are given here. Measured potencies and affinities stand elsewhere. Values without a mark were called inactive. No stated cut-off is given here; in the data, inconclusive means inhibition above about 70% without an active follow-up result; inactive means below that.

The nature of this assay: M. tuberculosis growth inhibition, HTS (AID 449762).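 Further: bacterial growth assessed after seven days of incubation.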 The conditions noted are these: M. tuberculosis H37Rv growth inhibition, 7H9 media; at 25 µM; stronger effect = higher value.
`O=Cc1ccccc1OCc1ccc2c(c1)OCO2`: the inhibition is 12.1%.

With `CCOc1ccccc1NC(=O)Nc1ccc2c(c1)OCO2`, the inhibition is 0.34%. `COc1ccc(-c2nnc(SC3CCOC3=O)n2C2CCCCC2)cc1OC` (stereo unspecified): the inhibition was -0.52%.

Turning to `Cc1ccccc1N1CC(=O)N(c2ccccc2C)CC1=O`, the inhibition was -15.8%. In the case of `Cn1c2ccccc2c(=O)c2ccc(F)cc21` it was 38.4%. In the case of `COc1ccc(C2/C=C\CN(C(=O)C3CCCC3)[C@H](Cc3ccccc3)C(=O)N2Cc2ccc(F)cc2)cc1` (stereo partly specified) it was 5.26%; in that of `COc1ccc(CNC(=O)C2(C)Cc3ccccc3C(=O)O2)cc1` (stereo unspecified), -2.25%; in that of `Nc1ccc2nc(-c3ccccc3)c(-c3ccccc3)nc2c1`, 5.14%.

With `Nc1ccc2nc(-c3ccccc3)[nH]c2c1`, the inhibition was -2.77%. With `O=C(NCc1ccc(F)cc1)C1CCCN(C(=O)NCc2ccccc2)C1` (stereo unspecified), the inhibition is 0.48%. In the case of `Cc1ccc(C2(CC(=O)O)CCOC(C)(C)C2)cc1` (stereo unspecified) it was 5.71%; in that of `CCc1ccc2c(c1)C1(NN=C(c3ccc(C)cc3)S1)C(=O)N2` (stereo unspecified), 5.72%. With `Cc1cc(C)c(OCC(=O)Nc2ccccc2N2CCOCC2)c(C)c1` the figure was -8.49%. In the case of `Cn1c(SCc2ccccc2)nc2ccsc2c1=O` it was 33.7%.

Turning to `Cc1ccc(CSc2nc3ccccc3c(=O)n2C)cc1`, the inhibition is 6.4%. In the case of `O=C(Nc1cccnc1Cl)c1cc([N+](=O)[O-])ccc1Cl` it was 8.38%; in that of `OCCN(Cc1ccccc1)Cc1cccc(C(F)(F)F)c1`, 20.1%; in that of `COc1ccccc1/C=C/C(=O)OCC(=O)N1CCc2ccccc21`, 4.74%. As for `O=c1[nH]c(C2CCN(S(=O)(=O)c3ccccc3)CC2)nc2c1nnn2Cc1cccc(Cl)c1`, the inhibition was 4.46%. With `O=C(c1cccs1)N1CCC(c2nc3c(nnn3Cc3cccc(Cl)c3)c(=O)[nH]2)CC1` the figure was 6.04%; with `O=C1CSC(c2ccccc2)N1CC12CC3CC(CC(O)(C3)C1)C2` (stereo unspecified), -2.58%; with `CCOc1ccc(NC(=O)CN(C)C(=O)c2cc3c(s2)CCC(C)C3)cc1OCC` (stereo unspecified), 1.11%. In the case of `COc1ccc(-c2nc(NC(=O)Cn3cnnn3)sc2C)cc1` it was -7.31%. With `COc1ccc(-c2nc(NC(=O)CSCCO)sc2C)cc1` the figure was 2.7%; with `CCOc1ccc(N2C(=O)CC(NC3CCN(C(=O)c4ccc(F)cc4)CC3)C2=O)cc1` (stereo unspecified), -3%.

In the case of `Cc1cccc(OC(=O)c2cncc(Br)c2)c1`, the inhibition is 23.5%. In the case of `O=C(Oc1ccc(Br)cc1)c1cncc(Br)c1` it was -0.43%; in that of `O=C(CCC(=O)Nc1ccc(F)cc1)N/N=C/c1ccc(O)cc1O`, -2.52%; in that of `CC1CCCCN1Cc1c(O)ccc2c(=O)c(-c3ccc(Cl)cc3)coc12` (stereo unspecified), 0.71%.

As to `O=C1c2ccccc2C(=O)N1C(CO)C(O)c1ccc([N+](=O)[O-])cc1` (stereo unspecified), the inhibition is -1.67%.

Consider `O=C(CSC(=S)N1CCOCC1)Nc1ccc(S(=O)(=O)Nc2ncccn2)cc1`, for which the inhibition was -0.18%.

For `CCCC(=O)NNc1c2ccccc2nc2ccccc12`, the inhibition is -11.4%. With `O=C(NNc1c2ccccc2nc2ccccc12)c1ccc(O)cc1` the figure was 13.8%; with `[O-][n+]1cccc(C(O)c2ccccc2)c1` (stereo unspecified), -13.5%.

In the case of `COC(=O)c1c(C)oc(C)c1S(=O)(=O)N1CCOCC1`, the inhibition is -2.09%. With `C=CCNC(=O)C1CC(=O)N(c2ccc(OCC(=O)Nc3c(C)cccc3C)cc2)C1` (stereo unspecified) the figure was 1.18%; with `Cc1nnc(C)n1/N=C/c1c(O)ccc2ccccc12`, 2.29%; with `Cc1nc2ccccc2c(=O)n1/N=C/c1c(O)ccc2ccccc12`, 9.53%. With `Clc1ccccc1COc1ccccc1-c1nnco1`, the inhibition was 19.4%. With `O=C(Oc1ccccc1-c1nnco1)c1ccccc1` the figure was -3.01%; with `C/C(=N/NC(=O)c1ccc(Br)o1)C(C)C`, 3.04%; with `COCCNC(=S)N1CCc2cc(OC)c(OC)cc2C1c1cccs1` (stereo unspecified), -7.46%. Regarding `NC(=S)N/N=C\c1ccccc1OCc1ccccc1`, the inhibition was 49.5%. With `NC(=S)N/N=C/c1ccccc1OCc1cccc(Cl)c1` the figure was 2.95%; with `Cc1ccc(N2C(=O)c3cccc([N+](=O)[O-])c3C2=O)cc1C`, -6.94%; with `COc1ccc(-c2cc3c(=O)n(CC(=O)NCCCN4CCN(Cc5ccccc5)CC4)ncn3n2)cc1`, 1.94%. As to `COc1ccc(-c2cc3c(=O)n(CC(=O)NCCCN4CCC(N5CCCCC5)CC4)ncn3n2)cc1`, the inhibition is 2.99%. With `O=C(NCCC1=CCCCC1)C1CCN(C(=O)c2ccc(Br)cc2)CC1` the figure was 5.13%; with `Cc1ccccc1OCCn1cc(C(=O)O)c2ccccc21`, -0.94%. With `CCc1cc(C(=O)Nc2ncccc2O)sc1C` the figure was 6.5%; with `O=C(CCS(=O)(=O)c1ccccc1)Nc1nc(-c2ccc(F)cc2)cs1`, 8.67%; with `O=C(CCS(=O)(=O)c1ccc(F)cc1)Nc1nc(-c2ccncc2)cs1`, 31.5%. In the case of `Cc1ccnc2nc(C(=O)Nc3nc(-c4ccccn4)cs3)nn12` it was 0.14%; in that of `COc1cccc(-c2nc(CS(=O)(=O)CC(=O)NCCCN3CCc4ccccc4C3)c(C)o2)c1`, -28.4%; in that of `CCCc1cc(=O)n2[nH]cnc2n1`, -4.95%. Take `Cc1cc(C)n(CCOc2ccc(Br)cc2)n1`: the inhibition was 2.96%. Regarding `c1csc(CCNc2ncnc3sc4c(c23)CCC4)c1`, the inhibition is 1.63%. With `COc1ccc(/C=N/Nc2ncnc3sc4c(c23)CCCC4)cc1OC` the figure was -2.36%.

As to `CC(=O)CSc1nnc2cc(C)c3ccccc3n12`, the inhibition is 0.13%.

`CC(=O)N1CCN(c2ccc(NC(=O)c3cccc(OCc4ccccc4)c3)cc2)CC1`: the inhibition is 62.8%. In the case of `Cn1c(=O)c2c(nc(NCC(O)CO)n2CCc2ccccc2)n(C)c1=O` (stereo unspecified) it was 2.12%. With `CN1CCN(c2ccc(NC(=O)c3cccc(S(=O)(=O)N4CCCC4)c3)cc2)CC1` the figure was -4.85%; with `Cc1[nH]n(-c2ccccc2)c(=O)c1C(c1cccc([N+](=O)[O-])c1O)c1c(C)[nH]n(-c2ccccc2)c1=O`, -4.36%. In the case of `COc1ccc(C(C[N+](=O)[O-])c2c(C)[nH]n(-c3ccccc3)c2=O)cc1` (stereo unspecified) it was 32.3%.

For the compound `CCC1C(c2ccccc2)NC(c2ccccc2)CC1(O)c1ccc(F)cc1` (stereo unspecified), the inhibition was 29.1%. With `CCN1CC(C)C(O)(c2ccccc2)CC1C` (stereo unspecified) the figure was -1.44%; with `NC(=O)CC(NC(=O)Cc1cccc2ccccc12)c1ccc(N2CCC(Cc3ccccc3)CC2)c([N+](=O)[O-])c1` (stereo unspecified), -0.77%. With `COc1ccc(CN(C)C(=O)c2ccc(NC(=O)CC3SC(N4CCCC4)=NC3=O)cc2)c(OC)c1` (stereo unspecified) the figure was 7.53%; with `CC1CC(C)(C)CC2(C1)NC(=O)N(CC(=O)Nc1ccc(N3CCCCC3)cc1)C2=O` (stereo unspecified), 5.59%; with `C=C(C)CNC(=S)NN=C1c2ccccc2-c2ccccc21`, 12.3%. Consider `CC(C)NC(=S)NN=C1c2ccccc2-c2ccccc21`, for which the inhibition is -0.95%. For the compound `Cc1cc2c(cc(C(=O)O)n2C)s1`, the inhibition is -1.98%. In the case of `CCN(CC)CCCNC(=O)c1cc2c(-c3ccc(Cl)cc3)nn(C)c2s1` it was 47.1%; in that of `CCN(CC)CCNC(=O)c1cc2c(-c3ccc(Cl)cc3)nn(C)c2s1`, 7.68%; in that of `Clc1ccc(-c2cc3ccccc3nc2N2CCOCC2)cc1`, 48.3%. Consider `c1ccc(-c2cc3ccccc3nc2N2CCCC2)cc1`, for which the inhibition is 4.32%. As to `Cc1ccc(NC(=O)COC(=O)CCc2ccc(S(=O)(=O)N3CCOCC3)cc2)cc1F`, the inhibition is 2.39%.

On to `O=C(O)c1ccccc1C(=O)NC1CCCCNC1=O` (stereo unspecified), for which the inhibition was -1.29%.

`OCCNCC(O)Cn1ccc2ccccc21` (stereo unspecified): the inhibition was -2.23%.

Consider `OC(CNc1ccccc1)Cn1ccc2ccccc21` (stereo unspecified), for which the inhibition is 12.2%. Consider `CC(=O)c1ccc(C(=O)NC2CCCN(Cc3ccccc3F)C2)s1` (stereo unspecified), for which the inhibition is -25.9%. With `Cc1cc(C)cc(NC(=O)CCn2cnc3cc(C)c(C)cc32)c1` the figure was 62.6%; with `COc1ccc(/C=C2\Cc3ccccc3C2=O)cc1OC`, 5.99%. In the case of `COc1ccc(C=C2C(=O)OC(C)(C)OC2=O)cc1OC` it was 5.49%; in that of `CNC(=O)C(=O)NCC(c1cccs1)S(=O)(=O)c1ccc(F)cc1` (stereo unspecified), -2.67%; in that of `Cc1ccc(C)c(N2CCN(C(=O)c3ccc(NC4=NC5CS(=O)(=O)CC5S4)cc3)CC2)c1` (stereo unspecified), -1.31%.

For the compound `N#CC(C(=O)Nc1cccc(Cl)c1)=C1Nc2ccccc2N1`, the inhibition was 2.4%.

Regarding `N#CC(C(=O)Nc1ccc(Cl)cc1)=C1Nc2ccccc2N1`, the inhibition is 1.22%. With `O=C(CCCN1C(=O)S/C(=C\C=C\c2ccccc2)C1=O)Nc1ccc(C(=O)O)cc1` the figure was -3.27%. In the case of `O=C(COc1ccc(C(=S)N2CCOCC2)cc1Cl)Nc1ccccc1Cl` it was 6.58%; in that of `O=C(NNC(=O)C1CCN(S(=O)(=O)c2ccccc2C(F)(F)F)CC1)c1ccccc1O`, 6.28%; in that of `COc1cccc(N2CCN(C(=O)CCNS(=O)(=O)c3ccc4c(c3)c(=O)n(C)c(=O)n4C)CC2)c1`, -0.56%.

With `CCC(CC)c1nnc(NC(=O)c2cc([N+](=O)[O-])ccc2N2CCCCC2)s1`, the inhibition was 9.65%.

As for `COc1ccc(Nc2nc(N)nc(CN3CCc4ccccc4C3)n2)cc1`, the inhibition is 7.44%. With `Cc1ccc(Nc2nc(N)nc(CN3CCN(C)CC3)n2)cc1` the figure was -7.52%; with `CCC(C)c1ccc(OCC(=O)O)cc1` (stereo unspecified), -1.06%.

As usually defined, the inhibition is the relative decrease from the control value, in per cent.

The values above are taken from PubChem BioAssay AID449762 (Southern Research Specialized Biocontainment Screening …, 2010).
